FMDV antiviral – High Throughput Screening for Foot and Mouth Disease Virus Antivirals | FMDV antiviral cell-based qHTS | Potency, µM (top dose mostly 57.9 µM), without a hit: at the highest dose activity change, negative = inhibition, actives largely listed as inhibitors | 410,000 tested, 1.2% active | AID 1159524, 2015; calls by dose curve; tested in HEK293T cells; further: read-out not given here; potency means the concentration at half of the fitted maximal effect; on the % scale 0 is the no-effect control and ±100 the full control effect; nearly all actives have a fitted effect of over 45% in size
CHX counter – Cycloheximide Counterscreen for Small Molecule Inhibitors of Shiga Toxin; max response, %; 300,000 tested, 12% active; AID 2314, 2010; cell reporter, cycloheximide protein synthesis inhibition counterscreen; in the data active means max response mostly above about 13%, no sharp cut-off; inactive means mostly below about 14%; further: read at 38.3 µM for the half of the compounds with a filed dose; 0% is about no effect
Sm TGR inh – qHTS Assay for the Inhibitors of Schistosoma Mansoni Peroxiredoxins | Schistosoma mansoni thioredoxin glutathione reductase (TGR), Q962Y6 | purified TGR, DTNB reduction, TNB absorbance 405 nm | Potency, µM (highest dose often 114 µM), without a hit: at the top dose activity change, negative = inhibition, most hits filed as inhibitors | 360,000 tested, 3% active; active means well fitted inhibition curve with a large enough effect; inconclusive means small, poorly fitted or top-dose-only effect; inactive means no such curve, though single readings can be large or run the other way; further: potency means the concentration at half of the fitted maximal effect; on the % scale 0 is the no-effect control and ±100 the full control effect; nearly all actives have a fitted effect of over 60% in size
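First, TGR (20 nM dispensed) and NADPH were mixed with compound. Second, a 15 min room-temperature incubation followed. Third, further NADPH and then DTNB were added to start the reaction. Finally, TNB absorbance was monitored kinetically.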
Shiga inhibitor – A qHTS for Small Molecule Inhibitors of Shiga Toxin | AID 2315, 2010 | inhibition, % at 38.7 µM | Vero cells, Shiga toxin protein synthesis inhibition reporter | 290,000 tested, 9.2% active; in the data active means inhibition mostly above about 28%, no sharp cut-off; inactive means mostly below about 43%; further: 0% is about no effect
An asterisk follows results filed as active; ? = inconclusive; · = no result given; [ ] = another dose, or the depositor's remark. The list is not random: actives were taken first. Their share in the collection is about 12%.

SMILES	FMDV antiviral	CHX counter	Sm TGR inh	Shiga inhibitor
CCC(=O)N1CCc2cc(S(=O)(=O)NC(C(=O)NCCc3ccc(Cl)cc3)C(C)C)ccc21 (centres undefined)	-22%	·	0%	·
COc1ccc(C2SCC(=O)N2c2nc3ccccc3s2)cc1 (centres undefined)	-21%	42*	5%	111*
O=C(/C=C/c1ccc(O)c(O)c1)O[C@H](Cc1ccc(O)c(O)c1)C(=O)O	·	0	3.2µM*	12
CCc1ccc(-n2c(N3CCN(c4cccc(C)c4C)CC3)nc3ccccc3c2=O)cc1	-17%	·	-1%	·
Cc1oc(-c2ccccc2)nc1CS(=O)CC(=O)NC1CCCC1 (centres undefined)	4%	-2	7.9µM*	3
CCCSc1ncc(Cl)c(C(=O)Nc2c(C(=O)c3ccc(F)cc3)oc3ccccc23)n1	-8%	·	4%	·
Cc1ccc(C(=O)Cn2nc(C)c([N+](=O)[O-])c2C)c(C)c1	23%	20*	5%	57*
COc1ccc(-c2cnc(C)o2)cc1S(=O)(=O)Nc1ccc(C)c(F)c1	78%	·	-4%	·
CC(NC(=O)CCl)c1ccccc1Br (centres undefined)	?	7	16µM*	-1
COc1ccc(-n2nnnc2C2CCN(S(=O)(=O)c3cccc(C(F)(F)F)c3)CC2)cc1	1%	·	2%	·
O=C(Nc1ccc(-c2noc(-c3cccs3)n2)cc1)c1cccnc1	-7%	27*	0%	59*
O=C1/C(=C\c2ccccc2)SC(=S)N1CCC(=O)N1CCCCC1CCO (centres undefined)	0%	35*	-12%	39*
Cc1ccc(N=C2NC(=O)/C(=C\c3ccco3)S2)cc1	47%	28*	-28%	46*
CN(c1ccc(C(=O)N2CCN(Cc3ccc4c(c3)OCO4)CC2)cc1)S(=O)(=O)c1ccccc1	?	-3	-26%	-6
CCOc1ccccc1NC(=O)C1CCCC1	15%	·	·	·
COc1ccc(C(=O)c2nc3ccccc3n2C(C)C)cc1	0%	-3	32µM*	-4
COc1ccc(Nc2nc(N)nc(CSC(=S)N3CCN(C)CC3)n2)cc1	43%	17*	30%	19
Cc1cccc(N=C2NC(=O)/C(=C/C=C/c3ccco3)S2)c1	9%	-2	40µM*	-13
CCc1nc2ccc(C(=O)NCCc3ccc(SC)cc3)cc2nc1CC	16%	·	6%	·
COc1ccc(N2CCN(C3CC(=O)N(C)C3=O)CC2)cc1 (centres undefined)	-23%	-5	2%	-8
Cc1ccc(C(=O)Nc2nnc(-c3ccco3)o2)cc1	-22%	44*	-4%	18
Cc1ccccc1-n1c(O)c(C=Nc2ccc3c(c2)OCO3)c(=O)[nH]c1=O	-15%	-2	-8%[11.4 µM]	-10
Cc1ccc(N2CCN(C(=O)Cn3ncc4c([nH]c5ccc(C)cc54)c3=O)CC2)c(C)c1	-19%	·	7%	·
Cc1cccc(-n2ncc3c(NCCCO)ncnc32)c1	25%	38*	?	42
O=C1NNC(c2ccccc2)=N/C1=C\c1ccccc1Cl	-16%	4	-9%	4
SMILES	FMDV antiviral	CHX counter	Sm TGR inh	Shiga inhibitor
CCOC(=O)c1sc(N(Cc2ccccc2)C(=O)COC(=O)c2cnccn2)nc1C	7%	6	10%	69
Cc1cccc(CSc2nc3c(cc2C#N)CN(C)CC3)c1	3%	9	-31%	8
COc1ccc2[nH]c3c(c2c1)CCn1c-3nc2ccccc2c1=O	-6%	38*	1%	97*
COc1ccc(-c2cc(=Nc3ccccc3)c3cc(C)ccc3o2)cc1	59%	86*	-2%	97*
CC(=O)c1cccc(NC(=O)c2nc3ccccc3nc2N2CCCCC2)c1	-1%	·	7%	·
CCOC(=O)c1[nH]c(C)c(C(=O)OC)c1C	15%	13*	18%	28
O=C(Nc1ccccc1)N1CCCC2(CCN(C(=O)c3ccco3)CC2)C1	7%	·	·	·
Cc1ccccc1S(=O)Cc1ccc(C(=O)NC2CC2)o1 (centres undefined)	-10%	-11	?	2
COc1ccc(CN=C2Nc3ccccc3CS2)cc1	-24%	30*	23%	60
Fc1ccc(Nc2ncnc3onc(-c4ccc(Cl)cc4)c23)cc1Cl	?	·	5%	·
COc1cc(CN2CCc3nnc(C(NS(C)(=O)=O)C(C)C)n3CC2)ccc1F (centres undefined)	-8%	·	·	·
C=COCCNC(=O)Nc1ccc(Cl)c(Cl)c1	·	31*	7%	54*
CCOC(=O)Cn1nnc(-c2cccc(OC)c2)n1	·	43*	-31%	109*
COC(=O)c1ccc(COC(=O)CCC(=O)c2cccs2)cc1	41%	62*	0%	121*
N#C/C(=C\c1ccccc1[N+](=O)[O-])C(=O)NCc1ccccc1	-30%	-1	-2%	-4
COc1ccc(N2CC(C(=O)Nc3nnc(SCC(=O)NCc4ccco4)s3)CC2=O)cc1 (centres undefined)	-13%	-1	28µM*	-2
O=C(Nc1ccccc1)OCc1cc(-c2ccccc2Cl)on1	34%	39*	9%	69*
COc1ccc(OC)c(C2=NNC(=NCc3ccc4c(c3)OCO4)SC2)c1	19%	-2	-4%	-7
CCc1ccc(C2c3c(-c4cc(C)ccc4O)n[nH]c3C(=O)N2CCO)cc1 (centres undefined)	-26%	·	7%	·
COc1cc(/C=C2\SC(=Nc3ccc(O)cc3)NC2=O)cc(OC)c1O	-18%	-1	-9%	-11
CCOc1ccccc1NC(=S)NC(=O)C1CCCCC1	-22%	-5	8.9µM*	12
Cc1ccc(NCC(=O)N=Nc2c(O)n(C)c3ccccc23)cc1	10%	15*	0%	56*
CCOC(=O)C1CCCN(c2ncnc3c2cnn3-c2ccc(OC)cc2)C1 (centres undefined)	-18%	35*	0%	70*
COc1cc(/C=C2\SC(N3CCC(C)CC3)=NC2=O)ccc1O	23%	42*	-6%	15
C/C(=N\OCC(=O)NC(C)C)c1cccs1	4%	12	4%	-4
SMILES	FMDV antiviral	CHX counter	Sm TGR inh	Shiga inhibitor
COc1ccc(C/C(C)=N/NC(=O)c2ccc(Cl)cc2)cc1	-2%	14*	1%	37*
COc1ccc(CN=C2NN=C(c3ccc(Cl)cc3)CS2)cc1	53%	21*	-13%	52*
Cc1ccc(-c2nc3ccc(Cl)cc3n2OC(C)C(=O)O)cc1 (centres undefined)	80%	36*	·	83*
CC(=O)Oc1ccc2cc(-c3nc4ccccc4n3C)c(=O)oc2c1	·	32	2%	75*
O=C(CSc1n[nH]c(=O)n1Cc1ccco1)N1CCOCC1	-15%	16*	0%	-6
On1c(-c2ccccc2)nc2ccc(Cl)cc21	0%	26	-2%	84*
Cc1cc(C)cc(C(=O)Nc2ccc(NC(=O)c3cccs3)cc2)c1	-31%	-1	-10%	10
COc1cc(C/C=C/c2ccccc2)c(OC)cc1O	10%	·	·	·
O=C(Cc1cccs1)N/N=C/C=C/c1ccccc1[N+](=O)[O-]	60%	22*	-6%	62*
N#Cc1cc2c(nc1SCc1ccncc1)CCC2	·	43*	-35%	102*

Assay outcomes deposited in PubChem BioAssay by National Center for Advancing Translational Sciences (NCATS).
